# Experimental data: PubChem BioAssay (NCI)
# This is part of a sample that, as a whole, favours compounds with a hit. Of some 83,000 tested, about 20% had one in any assay.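 Method: cells in 96-well plates; compound added at one concentration; 48 h incubation; percent growth measured; values under 10 scored active.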 The source made the active and inactive calls.
# Experiments:
# Assay in all cases: NCI-60 one-dose screen, 48 h (100 = growth as untreated, 0 = no growth, -100 = all killed)
# Details in all cases: 10 µM
# T-47D breast = system: T-47D breast
# BT-549 breast = system: BT-549 breast
# MDA-MB-435 melanoma = system: MDA-MB-435 melanoma
# SW-620 colon = system: SW-620 colon
# MCF7 breast = system: MCF7 breast
# HCT-116 colon = system: HCT-116 colon
# HCC-2998 colon = system: HCC-2998 colon
# KM12 colon = system: KM12 colon
SMILES,growth (T-47D breast),growth (BT-549 breast),growth (MDA-MB-435 melanoma),growth (SW-620 colon),growth (MCF7 breast),growth (HCT-116 colon),growth (HCC-2998 colon),growth (KM12 colon)
Cc1ncc([N+](=O)[O-])n1CCOc1ccc(C(=O)/C=C/c2ccc(C(F)(F)F)cc2)cc1,51.6% (inactive),68.1% (inactive),83.1% (inactive),15.4% (inactive),12.7% (inactive),-59% (active),95.9% (inactive),14.5% (inactive)
O=c1oc2cc(OS(=O)(=O)C3CC3)ccc2c2c1CCCCCC2,57.6% (inactive),80.1% (inactive),94.8% (inactive),96.5% (inactive),81.6% (inactive),82.5% (inactive),90.8% (inactive),77.8% (inactive)
CC1(C)CC(OCCCC[P+](c2ccccc2)(c2ccccc2)c2ccccc2)CC(C)(C)N1O,-2.14% (active),17.3% (inactive),-57.9% (active),2.74% (active),-1.61% (active),12.4% (inactive),–,-51.6% (active)
O=C/C=C/c1ccc([N+](=O)[O-])cc1Cl,86.4% (inactive),106% (inactive),95.9% (inactive),90% (inactive),62.8% (inactive),2.9% (active),111% (inactive),95.6% (inactive)
COc1ccc(-c2nnc(N3CCN(C(=O)CN4CCN(c5ccc(Cl)cc5)CC4)CC3)nc2-c2ccc(OC)cc2)cc1,38.2% (inactive),59% (inactive),68% (inactive),69.3% (inactive),37.1% (inactive),34.1% (inactive),75.2% (inactive),50.5% (inactive)
COc1cc2ccnc(C=O)c2cc1OC,60.7% (inactive),56.3% (inactive),31.1% (inactive),30.2% (inactive),23.8% (inactive),9.15% (active),104% (inactive),92.1% (inactive)
O=c1oc2c3ccc4cnccc4c3[nH]c2c2ccccc12,-8.53% (active),32.7% (inactive),-69.8% (active),3.35% (active),-12.3% (active),-14.5% (active),–,28.2% (inactive)
COc1ccc(/C(CS(=O)(=O)c2ccccc2)=N\O)cc1,93.4% (inactive),102% (inactive),94.1% (inactive),111% (inactive),94.6% (inactive),125% (inactive),112% (inactive),123% (inactive)
COc1cc(N=C2C(=O)N(Cc3ccccc3)c3ccccc32)cc(OC)c1OC,83.9% (inactive),106% (inactive),98.5% (inactive),103% (inactive),93.8% (inactive),99.8% (inactive),–,96.1% (inactive)
CCCCCCCCCCCC(c1ccccc1)N(C)C (centres undefined),99.7% (inactive),101% (inactive),102% (inactive),95.4% (inactive),91.3% (inactive),94.4% (inactive),–,104% (inactive)
CC1(C)CC(=O)c2c(nc3ccc(Cl)cc3c2-c2ccccc2)C1,85.7% (inactive),85.8% (inactive),84.5% (inactive),159% (inactive),86.3% (inactive),91% (inactive),–,94% (inactive)
O=NN(CCCl)C(=O)NCc1ccc(-c2ccc(CNC(=O)N(CCCl)N=O)cc2)cc1,101% (inactive),86.6% (inactive),91.3% (inactive),89.5% (inactive),96.1% (inactive),89.2% (inactive),101% (inactive),98.9% (inactive)
Cc1ccc(Cl)cc1Nc1nc(C(F)(F)F)ccc1C(=O)N/N=C/c1c(Cl)cccc1Cl,-10.9% (active),31% (inactive),13.1% (inactive),3.99% (active),2.24% (active),12.7% (inactive),–,-15.9% (active)
COc1cccc(-c2nnc(COc3ccc(-c4nc5ccc(C)cc5[nH]4)cc3OC)o2)c1,50.7% (inactive),92.7% (inactive),41.6% (inactive),64.5% (inactive),18.5% (inactive),29.4% (inactive),88.6% (inactive),39.7% (inactive)
CC(=O)c1ccc(NCn2nc(-c3ccc(Cl)cc3)oc2=S)cc1,80% (inactive),99.1% (inactive),105% (inactive),104% (inactive),95.7% (inactive),93.3% (inactive),99.7% (inactive),93.1% (inactive)
C=CCn1ccc(=O)nc1SC,97.2% (inactive),105% (inactive),108% (inactive),103% (inactive),100% (inactive),112% (inactive),103% (inactive),104% (inactive)
CCOC(=O)c1c(O)c2cc(-c3ccccc3)nc(OCC)c2c(=O)n1C,94.7% (inactive),133% (inactive),90.1% (inactive),104% (inactive),93.8% (inactive),87.7% (inactive),–,104% (inactive)
C/C(=N\NC(=O)c1sc(=S)n(C)c1N)c1cc2ccccc2o1,78.2% (inactive),87.2% (inactive),41% (inactive),81.3% (inactive),34.8% (inactive),59.1% (inactive),–,21.5% (inactive)
Cc1ccc2c(c1)-c1cc(C)nn1-c1ccc(C#N)cc1O2,51.8% (inactive),78.5% (inactive),8.67% (active),41% (inactive),42% (inactive),–,90% (inactive),56.9% (inactive)
Cc1nc(Nc2nc3ccccc3o2)nc(-c2cccc([N+](=O)[O-])c2)c1C(=O)Nc1ccc(F)c(Cl)c1,5.31% (active),19.4% (inactive),8.91% (active),9.75% (active),3.7% (active),–,-25.6% (active),-14.6% (active)
Cc1nnc2c3nnc(-c4ccc(Cl)cc4)n3c3ccccc3n12,105% (inactive),91.5% (inactive),94.9% (inactive),106% (inactive),101% (inactive),–,102% (inactive),103% (inactive)
CCCCCCCCCCCCCCCCn1cc[n+](C)c1,-0.127% (active),-65.2% (active),-55.8% (active),-66.7% (active),-79.9% (active),–,-94.4% (active),-83.9% (active)
CCOc1nc(-c2ccccc2)cc2c(O)c(C(=O)N/N=C/c3ccc(OC)cc3)[nH]c(=O)c12,80.9% (inactive),123% (inactive),113% (inactive),110% (inactive),101% (inactive),109% (inactive),–,107% (inactive)
COc1cc(-c2nc3ccc(C)cc3[nH]2)ccc1OCC(=O)N=Nc1c(O)[nH]c2ccccc12,-61.2% (active),18.9% (inactive),-52.6% (active),-62.9% (active),-73.4% (active),–,-91.2% (active),-79.4% (active)
O=C(COc1ccc(Cl)cc1Cl)Oc1coc(CSc2nc3ccccc3s2)cc1=O,101% (inactive),108% (inactive),114% (inactive),20.7% (inactive),102% (inactive),105% (inactive),–,110% (inactive)
COc1ccc(Cn2cc3c(c2-c2cc(OC)c(OC)c(OC)c2)CCc2cnoc2-3)cc1[N+](=O)[O-],40% (inactive),51.9% (inactive),-53.9% (active),26.6% (inactive),26.6% (inactive),–,18% (inactive),24.7% (inactive)
COc1ccc(N2CCN(c3nc(-c4ccccc4)c(C#N)c(=O)[nH]3)CC2)cc1,85.7% (inactive),93.6% (inactive),111% (inactive),113% (inactive),93.9% (inactive),–,99.8% (inactive),96.8% (inactive)
